Assay results published in the supplement of paper PMC11732987, “Enantioselective OTUD7B fragment discovery through chemoproteomics screening and high-throughput optimisation” (Communications Chemistry, 2025).

How the values were obtained:
Assay in all cases: log2 ratio of Biotin-Ahx-Ub-VS probe labelling (fragment/DMSO); higher = less target engagement (more negative = stronger competition), active = hit call of the paper (q ≤ 0.05, log2 ratio ≤ -1)
Conditions in all cases: compound concentration: 200 uM; treatment time: 3 h
[1] = target: T1, ALG13 (UniProt Q9NP73)
T1 sequence (whole entry): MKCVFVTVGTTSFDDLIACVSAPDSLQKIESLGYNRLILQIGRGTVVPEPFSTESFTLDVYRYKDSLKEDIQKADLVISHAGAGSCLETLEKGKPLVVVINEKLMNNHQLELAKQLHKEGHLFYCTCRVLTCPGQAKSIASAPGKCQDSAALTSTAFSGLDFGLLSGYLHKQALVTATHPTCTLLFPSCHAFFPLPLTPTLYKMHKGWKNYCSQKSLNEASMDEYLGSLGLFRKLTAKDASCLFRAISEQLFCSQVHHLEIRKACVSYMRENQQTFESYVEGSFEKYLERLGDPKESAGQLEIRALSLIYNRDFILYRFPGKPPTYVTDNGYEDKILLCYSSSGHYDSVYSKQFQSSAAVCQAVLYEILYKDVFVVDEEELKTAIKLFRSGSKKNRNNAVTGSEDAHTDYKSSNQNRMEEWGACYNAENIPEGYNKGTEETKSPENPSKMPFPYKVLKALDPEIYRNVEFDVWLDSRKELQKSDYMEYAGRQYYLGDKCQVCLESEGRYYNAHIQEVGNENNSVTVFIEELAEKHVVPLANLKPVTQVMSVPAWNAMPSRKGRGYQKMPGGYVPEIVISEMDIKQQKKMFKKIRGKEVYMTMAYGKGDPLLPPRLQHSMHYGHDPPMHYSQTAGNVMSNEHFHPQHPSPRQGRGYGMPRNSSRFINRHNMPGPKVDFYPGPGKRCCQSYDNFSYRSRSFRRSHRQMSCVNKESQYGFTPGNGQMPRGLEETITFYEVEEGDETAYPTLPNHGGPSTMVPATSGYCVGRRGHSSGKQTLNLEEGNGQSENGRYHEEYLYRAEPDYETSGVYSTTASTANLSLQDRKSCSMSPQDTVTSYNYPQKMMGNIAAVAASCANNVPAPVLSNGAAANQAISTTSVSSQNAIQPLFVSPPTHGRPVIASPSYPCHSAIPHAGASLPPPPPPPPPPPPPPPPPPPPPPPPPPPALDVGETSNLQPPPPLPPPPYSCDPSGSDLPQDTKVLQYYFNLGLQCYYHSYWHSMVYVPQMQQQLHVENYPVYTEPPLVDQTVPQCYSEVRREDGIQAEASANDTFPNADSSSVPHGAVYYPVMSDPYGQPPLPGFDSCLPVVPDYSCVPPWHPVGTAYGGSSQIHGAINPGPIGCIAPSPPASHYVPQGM
Procedure, shortened: (§1)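 HEK293T lysate, 495 µg per sample in Tris/CHAPS/IGEPAL buffer with protease inhibitors, was treated in triplicate with fragment at 200 µM or vehicle for 3 h and then with Biotin-Ahx-Ub-VS at 0.5 µM final for 1 h. Labelled DUBs were NeutrAvidin-enriched, digested with LysC and trypsin, and run by diaPASEF LC-MS/MS. Spectronaut label-free quantities were global-median-normalised, and values are average log2 fragment/vehicle ratios by unpaired t-test on proteins with ≥2 unique peptides.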

[2] = target: ATXN3 (UniProt P54252)
ATXN3, sequence (P54252 whole entry): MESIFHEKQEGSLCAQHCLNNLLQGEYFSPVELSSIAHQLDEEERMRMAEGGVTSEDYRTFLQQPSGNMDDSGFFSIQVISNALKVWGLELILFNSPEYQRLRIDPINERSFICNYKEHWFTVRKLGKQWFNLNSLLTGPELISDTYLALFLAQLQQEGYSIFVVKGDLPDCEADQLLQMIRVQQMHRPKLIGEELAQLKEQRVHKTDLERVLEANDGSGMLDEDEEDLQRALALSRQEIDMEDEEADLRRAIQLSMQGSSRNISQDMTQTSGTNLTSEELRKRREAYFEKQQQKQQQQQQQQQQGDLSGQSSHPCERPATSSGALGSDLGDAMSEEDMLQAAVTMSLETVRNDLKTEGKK
Procedure, shortened: as §1

[3] = target: T2, BAP1 (UniProt Q92560)
T2 sequence (whole entry): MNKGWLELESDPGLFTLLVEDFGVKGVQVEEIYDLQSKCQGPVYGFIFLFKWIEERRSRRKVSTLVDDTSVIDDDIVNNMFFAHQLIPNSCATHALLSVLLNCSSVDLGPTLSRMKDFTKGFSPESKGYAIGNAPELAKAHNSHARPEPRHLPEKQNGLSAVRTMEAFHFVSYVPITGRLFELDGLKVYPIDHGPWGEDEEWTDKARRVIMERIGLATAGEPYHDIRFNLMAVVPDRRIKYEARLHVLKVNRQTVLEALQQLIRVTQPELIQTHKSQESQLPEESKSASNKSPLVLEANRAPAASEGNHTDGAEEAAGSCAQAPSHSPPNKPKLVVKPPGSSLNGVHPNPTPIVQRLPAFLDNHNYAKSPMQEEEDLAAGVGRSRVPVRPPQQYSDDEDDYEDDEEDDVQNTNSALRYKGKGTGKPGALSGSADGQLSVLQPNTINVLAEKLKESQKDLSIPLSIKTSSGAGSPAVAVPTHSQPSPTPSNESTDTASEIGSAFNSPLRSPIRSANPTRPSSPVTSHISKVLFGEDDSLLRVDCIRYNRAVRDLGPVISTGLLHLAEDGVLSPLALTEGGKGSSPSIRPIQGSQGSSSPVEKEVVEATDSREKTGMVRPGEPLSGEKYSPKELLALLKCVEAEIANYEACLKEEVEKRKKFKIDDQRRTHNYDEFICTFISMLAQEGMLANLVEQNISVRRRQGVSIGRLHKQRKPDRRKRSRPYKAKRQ
Procedure, shortened: as §1

[4] = target: EIF3F (UniProt O00303)
EIF3F, sequence (O00303 whole entry): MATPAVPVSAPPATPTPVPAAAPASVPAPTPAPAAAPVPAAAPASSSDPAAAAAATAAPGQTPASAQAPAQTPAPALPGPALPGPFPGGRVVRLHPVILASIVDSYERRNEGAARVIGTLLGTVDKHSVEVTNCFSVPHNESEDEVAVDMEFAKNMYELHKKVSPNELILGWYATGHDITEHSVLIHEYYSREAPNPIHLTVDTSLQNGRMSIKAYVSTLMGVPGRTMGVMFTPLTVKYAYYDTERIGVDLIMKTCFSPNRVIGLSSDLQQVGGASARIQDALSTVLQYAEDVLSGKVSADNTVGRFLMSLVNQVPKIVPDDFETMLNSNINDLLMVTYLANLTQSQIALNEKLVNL
Procedure, shortened: as §1

[5] = target: EIF3H (UniProt O15372)
EIF3H, sequence (O15372 whole entry): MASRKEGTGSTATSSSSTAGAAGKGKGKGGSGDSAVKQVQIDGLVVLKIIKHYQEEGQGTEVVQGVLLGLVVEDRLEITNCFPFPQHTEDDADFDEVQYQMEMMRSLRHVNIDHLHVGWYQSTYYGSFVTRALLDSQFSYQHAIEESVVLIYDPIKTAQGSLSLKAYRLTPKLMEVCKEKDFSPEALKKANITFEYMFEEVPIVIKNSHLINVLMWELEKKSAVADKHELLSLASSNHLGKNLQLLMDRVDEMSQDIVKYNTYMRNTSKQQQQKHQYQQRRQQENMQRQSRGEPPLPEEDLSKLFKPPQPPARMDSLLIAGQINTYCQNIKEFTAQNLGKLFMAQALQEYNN
Procedure, shortened: as §1

[6] = target: T3, FAM105A (UniProt Q9NUU6)
T3 sequence (whole entry): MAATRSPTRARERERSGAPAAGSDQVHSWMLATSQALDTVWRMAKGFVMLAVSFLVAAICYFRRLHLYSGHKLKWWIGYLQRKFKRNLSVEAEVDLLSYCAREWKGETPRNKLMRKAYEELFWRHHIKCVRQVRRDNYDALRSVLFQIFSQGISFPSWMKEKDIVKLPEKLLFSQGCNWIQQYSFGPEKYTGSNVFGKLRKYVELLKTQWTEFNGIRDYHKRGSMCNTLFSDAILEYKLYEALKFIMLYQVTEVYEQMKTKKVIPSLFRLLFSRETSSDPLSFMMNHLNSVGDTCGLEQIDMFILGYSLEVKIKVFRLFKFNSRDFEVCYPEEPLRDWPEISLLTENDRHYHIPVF
Procedure, shortened: as §1

[7] = target: OTUB1 (UniProt Q96FW1)
OTUB1, sequence (Q96FW1 whole entry): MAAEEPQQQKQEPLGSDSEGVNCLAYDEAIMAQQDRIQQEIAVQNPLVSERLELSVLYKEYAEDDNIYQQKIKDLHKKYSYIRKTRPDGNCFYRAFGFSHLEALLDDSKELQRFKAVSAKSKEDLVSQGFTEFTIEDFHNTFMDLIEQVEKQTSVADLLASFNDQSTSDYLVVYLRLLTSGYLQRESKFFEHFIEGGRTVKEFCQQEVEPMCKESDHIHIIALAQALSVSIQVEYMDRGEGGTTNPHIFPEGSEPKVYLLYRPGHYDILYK
Procedure, shortened: as §1

[8] = target: T4, OTUD4 (UniProt Q01804)
T4 sequence (whole entry): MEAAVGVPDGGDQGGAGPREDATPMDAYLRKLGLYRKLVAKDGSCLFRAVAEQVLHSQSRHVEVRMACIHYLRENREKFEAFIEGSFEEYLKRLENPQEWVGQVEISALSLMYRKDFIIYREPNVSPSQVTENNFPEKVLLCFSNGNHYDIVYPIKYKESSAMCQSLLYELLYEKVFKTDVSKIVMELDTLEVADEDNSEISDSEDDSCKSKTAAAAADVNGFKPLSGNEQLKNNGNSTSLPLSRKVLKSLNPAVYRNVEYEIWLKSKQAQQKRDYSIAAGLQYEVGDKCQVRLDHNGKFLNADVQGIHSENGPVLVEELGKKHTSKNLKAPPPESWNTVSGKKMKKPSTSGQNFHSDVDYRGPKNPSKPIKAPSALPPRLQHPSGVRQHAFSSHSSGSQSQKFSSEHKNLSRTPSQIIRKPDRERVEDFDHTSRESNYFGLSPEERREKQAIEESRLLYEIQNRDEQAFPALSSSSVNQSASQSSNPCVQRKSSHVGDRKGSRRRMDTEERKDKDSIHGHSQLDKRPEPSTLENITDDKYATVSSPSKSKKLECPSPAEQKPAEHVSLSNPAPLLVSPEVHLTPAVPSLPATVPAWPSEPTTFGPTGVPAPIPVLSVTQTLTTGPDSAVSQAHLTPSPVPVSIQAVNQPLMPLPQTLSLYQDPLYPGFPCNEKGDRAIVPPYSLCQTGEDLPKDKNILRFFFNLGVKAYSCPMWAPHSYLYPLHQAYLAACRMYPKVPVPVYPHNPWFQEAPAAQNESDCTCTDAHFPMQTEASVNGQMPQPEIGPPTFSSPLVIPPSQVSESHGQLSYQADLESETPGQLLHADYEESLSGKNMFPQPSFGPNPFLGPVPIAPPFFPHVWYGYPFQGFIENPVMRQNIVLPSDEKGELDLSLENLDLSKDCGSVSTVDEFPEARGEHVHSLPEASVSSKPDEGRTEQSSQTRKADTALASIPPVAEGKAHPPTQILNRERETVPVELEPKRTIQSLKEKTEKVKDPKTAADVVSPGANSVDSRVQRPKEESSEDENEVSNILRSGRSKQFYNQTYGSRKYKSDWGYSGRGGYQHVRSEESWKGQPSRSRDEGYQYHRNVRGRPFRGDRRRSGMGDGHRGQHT
Procedure, shortened: as §1

[9] = target: T5, OTUD5 (UniProt Q96G74)
T5 sequence (whole entry): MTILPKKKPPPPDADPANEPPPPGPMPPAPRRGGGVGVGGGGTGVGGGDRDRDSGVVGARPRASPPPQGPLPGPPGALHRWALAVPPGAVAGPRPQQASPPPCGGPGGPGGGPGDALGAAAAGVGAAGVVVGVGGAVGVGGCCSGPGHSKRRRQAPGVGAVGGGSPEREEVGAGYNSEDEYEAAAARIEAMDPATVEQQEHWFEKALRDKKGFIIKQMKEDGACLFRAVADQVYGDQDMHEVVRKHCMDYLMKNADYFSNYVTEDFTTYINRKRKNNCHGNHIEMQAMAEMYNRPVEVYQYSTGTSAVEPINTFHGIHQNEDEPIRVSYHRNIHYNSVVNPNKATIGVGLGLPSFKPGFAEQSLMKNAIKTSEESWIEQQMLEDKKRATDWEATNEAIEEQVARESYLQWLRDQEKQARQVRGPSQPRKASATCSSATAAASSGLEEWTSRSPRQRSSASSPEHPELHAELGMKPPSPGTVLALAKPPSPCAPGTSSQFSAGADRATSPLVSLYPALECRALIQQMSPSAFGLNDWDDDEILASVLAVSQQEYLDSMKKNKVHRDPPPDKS
Procedure, shortened: as §1

Measured: log2 ratio of Biotin-Ahx-Ub-VS probe labelling

O=C(CCl)N1CCN2C(=O)CCC2C1 (centres undefined)
inactive: [1] 0.0971 | [2] -0.237 | [3] -0.591 | [4] 0.0885 | [5] -0.0249 | [6] 0.154 | [7] -0.19 | [8] -0.461 | [9] -0.499
